For assay [1], the target named is ALK tyrosine kinase receptor (Homo sapiens) (UniProt Q9UM73). To be noted: at 10 µM.
Assay [2] addresses T1, Activin receptor type-1B (Homo sapiens) (UniProt P36896).
T1 sequence (whole entry): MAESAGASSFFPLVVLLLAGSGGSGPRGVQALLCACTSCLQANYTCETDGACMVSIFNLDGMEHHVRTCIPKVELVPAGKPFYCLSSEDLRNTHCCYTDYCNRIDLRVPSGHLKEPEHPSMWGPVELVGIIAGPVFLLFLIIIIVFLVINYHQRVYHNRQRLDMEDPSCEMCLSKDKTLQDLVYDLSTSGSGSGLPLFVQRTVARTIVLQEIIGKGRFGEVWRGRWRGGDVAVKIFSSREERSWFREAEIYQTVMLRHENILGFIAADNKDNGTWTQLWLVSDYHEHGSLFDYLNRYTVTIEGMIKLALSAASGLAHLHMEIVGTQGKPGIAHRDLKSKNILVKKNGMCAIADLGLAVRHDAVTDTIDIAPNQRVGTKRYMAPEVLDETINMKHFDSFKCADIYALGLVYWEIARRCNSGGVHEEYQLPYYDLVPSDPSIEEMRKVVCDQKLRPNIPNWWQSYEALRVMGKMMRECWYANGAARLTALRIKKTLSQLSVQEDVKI
To be noted: at 1 µM.

In assay [3] the target is T1, Activin receptor type-1B (Homo sapiens). The conditions noted are these: at 10 µM.
The target in assay [4] is T2, NUAK family SNF1-like kinase 1 (Homo sapiens) (UniProt O60285).
T2 sequence (whole entry): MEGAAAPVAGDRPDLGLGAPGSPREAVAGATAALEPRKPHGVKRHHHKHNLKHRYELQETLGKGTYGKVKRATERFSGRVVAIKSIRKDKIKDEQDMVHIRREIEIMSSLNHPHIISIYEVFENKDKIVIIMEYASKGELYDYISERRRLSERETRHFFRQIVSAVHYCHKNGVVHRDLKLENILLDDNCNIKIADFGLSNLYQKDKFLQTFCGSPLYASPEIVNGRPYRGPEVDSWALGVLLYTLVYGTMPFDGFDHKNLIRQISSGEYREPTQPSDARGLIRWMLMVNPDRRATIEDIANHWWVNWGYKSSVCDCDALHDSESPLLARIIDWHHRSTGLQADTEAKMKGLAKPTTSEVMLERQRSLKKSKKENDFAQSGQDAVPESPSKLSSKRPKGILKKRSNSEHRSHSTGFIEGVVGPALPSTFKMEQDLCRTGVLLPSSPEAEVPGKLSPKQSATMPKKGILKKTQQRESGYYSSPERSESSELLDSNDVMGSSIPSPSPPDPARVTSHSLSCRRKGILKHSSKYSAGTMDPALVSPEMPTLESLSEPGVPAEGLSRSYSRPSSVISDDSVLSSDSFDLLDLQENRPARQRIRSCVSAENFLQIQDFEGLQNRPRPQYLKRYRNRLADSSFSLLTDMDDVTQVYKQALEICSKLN
The conditions noted are these: at 10 µM.

Assay [5] has as its target T3, Mitogen-activated protein kinase kinase kinase 5 (Homo sapiens) (UniProt Q99683).
T3 sequence (whole entry): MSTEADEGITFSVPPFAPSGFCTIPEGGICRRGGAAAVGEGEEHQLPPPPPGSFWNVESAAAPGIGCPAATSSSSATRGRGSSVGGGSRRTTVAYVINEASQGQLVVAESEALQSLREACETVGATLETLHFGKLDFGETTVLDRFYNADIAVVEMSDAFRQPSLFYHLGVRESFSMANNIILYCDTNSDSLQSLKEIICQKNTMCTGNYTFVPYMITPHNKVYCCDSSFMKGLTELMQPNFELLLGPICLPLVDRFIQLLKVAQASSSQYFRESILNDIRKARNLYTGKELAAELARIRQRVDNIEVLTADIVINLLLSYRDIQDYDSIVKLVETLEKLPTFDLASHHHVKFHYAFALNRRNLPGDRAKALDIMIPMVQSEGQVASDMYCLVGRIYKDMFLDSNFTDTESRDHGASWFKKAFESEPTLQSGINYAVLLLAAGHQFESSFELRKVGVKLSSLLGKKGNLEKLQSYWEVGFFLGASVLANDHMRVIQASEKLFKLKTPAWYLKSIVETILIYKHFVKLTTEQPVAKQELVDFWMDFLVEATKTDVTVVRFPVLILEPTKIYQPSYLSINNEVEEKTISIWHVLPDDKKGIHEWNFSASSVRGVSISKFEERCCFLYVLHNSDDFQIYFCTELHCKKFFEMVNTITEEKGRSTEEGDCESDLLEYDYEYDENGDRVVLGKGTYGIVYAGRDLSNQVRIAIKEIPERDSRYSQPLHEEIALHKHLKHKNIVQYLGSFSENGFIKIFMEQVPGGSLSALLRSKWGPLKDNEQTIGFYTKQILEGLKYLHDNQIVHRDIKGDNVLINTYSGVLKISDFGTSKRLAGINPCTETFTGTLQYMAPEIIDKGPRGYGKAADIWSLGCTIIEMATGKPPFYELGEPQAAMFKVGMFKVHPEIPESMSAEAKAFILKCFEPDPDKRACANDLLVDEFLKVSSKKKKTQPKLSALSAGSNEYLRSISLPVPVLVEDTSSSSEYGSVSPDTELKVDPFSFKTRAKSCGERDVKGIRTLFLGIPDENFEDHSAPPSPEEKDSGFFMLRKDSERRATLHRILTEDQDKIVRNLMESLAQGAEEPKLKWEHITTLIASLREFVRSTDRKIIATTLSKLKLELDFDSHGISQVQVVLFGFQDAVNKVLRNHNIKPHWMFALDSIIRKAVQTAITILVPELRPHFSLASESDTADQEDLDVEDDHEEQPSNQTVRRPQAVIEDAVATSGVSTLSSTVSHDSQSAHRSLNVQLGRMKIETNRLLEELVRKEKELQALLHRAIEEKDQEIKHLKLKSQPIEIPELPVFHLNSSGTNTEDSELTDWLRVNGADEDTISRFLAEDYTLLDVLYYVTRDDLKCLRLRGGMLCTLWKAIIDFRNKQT
To be noted: at 1 µM.

Assay [6] has as its target Platelet-derived growth factor receptor beta (Homo sapiens) (UniProt P09619). The conditions noted are these: at 1 µM.
The target is the same in assay [7]. To be noted: at 10 µM.
Assay [8] addresses cAMP-dependent protein kinase catalytic subunit alpha (Homo sapiens) (UniProt P17612). The conditions noted are these: at 1 µM.
Assay [9] has the same target. The conditions noted are these: at 10 µM.
The target of assay [10] is T4, AMP-activated protein kinase (AMPK) alpha-1/beta-1/gamma-1 (Homo sapiens) (UniProt P54619+Q9Y478+Q13131). The conditions noted are these: at 1 µM.
T4 sequence (P54619 whole entry): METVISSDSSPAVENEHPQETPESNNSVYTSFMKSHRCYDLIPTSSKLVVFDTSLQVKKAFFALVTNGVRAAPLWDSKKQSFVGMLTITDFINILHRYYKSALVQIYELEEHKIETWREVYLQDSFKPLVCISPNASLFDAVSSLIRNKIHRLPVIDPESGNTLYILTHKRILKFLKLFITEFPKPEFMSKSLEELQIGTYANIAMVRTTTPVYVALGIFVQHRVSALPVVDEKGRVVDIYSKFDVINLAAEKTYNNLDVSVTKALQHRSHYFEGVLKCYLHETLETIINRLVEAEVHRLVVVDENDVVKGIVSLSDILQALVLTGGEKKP
T4 sequence (Q13131 whole entry partner): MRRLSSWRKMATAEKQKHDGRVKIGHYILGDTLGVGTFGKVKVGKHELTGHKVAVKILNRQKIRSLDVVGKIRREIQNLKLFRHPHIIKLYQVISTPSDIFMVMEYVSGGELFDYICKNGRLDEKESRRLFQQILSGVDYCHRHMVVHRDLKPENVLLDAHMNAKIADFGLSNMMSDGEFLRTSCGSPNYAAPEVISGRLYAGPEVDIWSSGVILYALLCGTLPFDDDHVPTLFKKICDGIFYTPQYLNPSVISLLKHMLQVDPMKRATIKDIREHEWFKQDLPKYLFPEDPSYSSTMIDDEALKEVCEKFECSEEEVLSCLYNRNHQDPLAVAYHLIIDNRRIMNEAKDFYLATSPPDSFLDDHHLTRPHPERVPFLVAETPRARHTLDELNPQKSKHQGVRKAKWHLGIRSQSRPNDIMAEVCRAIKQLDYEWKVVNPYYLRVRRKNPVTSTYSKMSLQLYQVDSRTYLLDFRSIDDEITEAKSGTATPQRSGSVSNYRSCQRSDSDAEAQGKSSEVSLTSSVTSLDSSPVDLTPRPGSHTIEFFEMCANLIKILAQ
T4 sequence (Q9Y478 2-270 partner limits assumed): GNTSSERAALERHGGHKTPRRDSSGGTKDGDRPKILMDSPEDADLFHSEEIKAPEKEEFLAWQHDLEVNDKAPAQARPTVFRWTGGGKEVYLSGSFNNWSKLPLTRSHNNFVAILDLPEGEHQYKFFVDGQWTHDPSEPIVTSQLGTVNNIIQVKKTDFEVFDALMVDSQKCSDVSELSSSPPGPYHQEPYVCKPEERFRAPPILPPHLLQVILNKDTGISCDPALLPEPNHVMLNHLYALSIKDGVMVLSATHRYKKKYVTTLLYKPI
Assay [11] deals with T4, AMP-activated protein kinase (AMPK) alpha-1/beta-1/gamma-1 (Homo sapiens). To be noted: at 10 µM.
The target of assay [12] is T5, AMP-activated protein kinase, AMPK (Homo sapiens) (UniProt P54646+O43741+P54619+Q9UGJ0+Q9Y478+Q13131+Q9UGI9). To be noted: at 1 µM.
The target of assay [13] is T5, AMP-activated protein kinase, AMPK (Homo sapiens). The conditions noted are these: at 10 µM.
In assay [14] the target is T2, NUAK family SNF1-like kinase 1 (Homo sapiens). To be noted: at 1 µM.
Assay [15] concerns the target Platelet-derived growth factor receptor alpha (Homo sapiens) (UniProt P16234). To be noted: at 1 µM.
Assay [16] has the same target. The conditions noted are these: at 10 µM.
In assay [17] the target is T6, 3-phosphoinositide-dependent protein kinase 1 (Homo sapiens) (UniProt O15530).
T6 sequence (whole entry): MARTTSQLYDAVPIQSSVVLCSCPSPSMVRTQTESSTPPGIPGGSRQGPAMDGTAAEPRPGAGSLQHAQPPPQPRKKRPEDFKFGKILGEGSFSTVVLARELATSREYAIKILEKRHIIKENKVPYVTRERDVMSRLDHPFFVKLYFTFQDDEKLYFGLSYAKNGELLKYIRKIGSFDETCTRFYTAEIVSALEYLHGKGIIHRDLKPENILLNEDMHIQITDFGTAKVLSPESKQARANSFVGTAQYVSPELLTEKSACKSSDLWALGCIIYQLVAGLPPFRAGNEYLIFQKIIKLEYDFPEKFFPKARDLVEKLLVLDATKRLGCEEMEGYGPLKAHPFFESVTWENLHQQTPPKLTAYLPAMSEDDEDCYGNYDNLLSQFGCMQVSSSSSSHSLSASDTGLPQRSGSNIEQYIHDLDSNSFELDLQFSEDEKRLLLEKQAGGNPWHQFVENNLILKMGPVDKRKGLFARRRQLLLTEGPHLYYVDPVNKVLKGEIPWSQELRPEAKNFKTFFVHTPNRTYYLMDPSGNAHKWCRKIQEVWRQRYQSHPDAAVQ
To be noted: at 1 µM.

For assay [18], the target named is T6, 3-phosphoinositide-dependent protein kinase 1 (Homo sapiens). The conditions noted are these: at 10 µM.
In assay [19] the target is RAC-gamma serine/threonine-protein kinase (Homo sapiens) (UniProt Q9Y243). To be noted: at 1 µM.
RAC-gamma serine/threonine-protein kinase (Homo sapiens), sequence (Q9Y243 whole entry): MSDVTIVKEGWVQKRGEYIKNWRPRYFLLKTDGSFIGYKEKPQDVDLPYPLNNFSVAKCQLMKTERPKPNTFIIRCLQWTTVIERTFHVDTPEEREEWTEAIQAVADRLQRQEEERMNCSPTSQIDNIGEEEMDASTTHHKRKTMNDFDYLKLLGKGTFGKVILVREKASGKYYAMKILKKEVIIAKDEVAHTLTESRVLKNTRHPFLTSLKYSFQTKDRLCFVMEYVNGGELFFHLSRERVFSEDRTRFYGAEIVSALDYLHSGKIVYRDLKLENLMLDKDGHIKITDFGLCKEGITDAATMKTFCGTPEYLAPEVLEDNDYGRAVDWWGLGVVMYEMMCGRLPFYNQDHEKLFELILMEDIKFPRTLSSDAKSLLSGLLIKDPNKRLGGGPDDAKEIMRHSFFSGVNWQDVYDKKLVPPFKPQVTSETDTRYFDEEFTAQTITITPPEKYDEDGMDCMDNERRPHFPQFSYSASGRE
Assay [20] has the same target. The conditions noted are these: at 10 µM.

Each structure is given as a SMILES string.

ALK tyrosine kinase receptor (Homo sapiens), sequence (Q9UM73 19-1620 limits assumed): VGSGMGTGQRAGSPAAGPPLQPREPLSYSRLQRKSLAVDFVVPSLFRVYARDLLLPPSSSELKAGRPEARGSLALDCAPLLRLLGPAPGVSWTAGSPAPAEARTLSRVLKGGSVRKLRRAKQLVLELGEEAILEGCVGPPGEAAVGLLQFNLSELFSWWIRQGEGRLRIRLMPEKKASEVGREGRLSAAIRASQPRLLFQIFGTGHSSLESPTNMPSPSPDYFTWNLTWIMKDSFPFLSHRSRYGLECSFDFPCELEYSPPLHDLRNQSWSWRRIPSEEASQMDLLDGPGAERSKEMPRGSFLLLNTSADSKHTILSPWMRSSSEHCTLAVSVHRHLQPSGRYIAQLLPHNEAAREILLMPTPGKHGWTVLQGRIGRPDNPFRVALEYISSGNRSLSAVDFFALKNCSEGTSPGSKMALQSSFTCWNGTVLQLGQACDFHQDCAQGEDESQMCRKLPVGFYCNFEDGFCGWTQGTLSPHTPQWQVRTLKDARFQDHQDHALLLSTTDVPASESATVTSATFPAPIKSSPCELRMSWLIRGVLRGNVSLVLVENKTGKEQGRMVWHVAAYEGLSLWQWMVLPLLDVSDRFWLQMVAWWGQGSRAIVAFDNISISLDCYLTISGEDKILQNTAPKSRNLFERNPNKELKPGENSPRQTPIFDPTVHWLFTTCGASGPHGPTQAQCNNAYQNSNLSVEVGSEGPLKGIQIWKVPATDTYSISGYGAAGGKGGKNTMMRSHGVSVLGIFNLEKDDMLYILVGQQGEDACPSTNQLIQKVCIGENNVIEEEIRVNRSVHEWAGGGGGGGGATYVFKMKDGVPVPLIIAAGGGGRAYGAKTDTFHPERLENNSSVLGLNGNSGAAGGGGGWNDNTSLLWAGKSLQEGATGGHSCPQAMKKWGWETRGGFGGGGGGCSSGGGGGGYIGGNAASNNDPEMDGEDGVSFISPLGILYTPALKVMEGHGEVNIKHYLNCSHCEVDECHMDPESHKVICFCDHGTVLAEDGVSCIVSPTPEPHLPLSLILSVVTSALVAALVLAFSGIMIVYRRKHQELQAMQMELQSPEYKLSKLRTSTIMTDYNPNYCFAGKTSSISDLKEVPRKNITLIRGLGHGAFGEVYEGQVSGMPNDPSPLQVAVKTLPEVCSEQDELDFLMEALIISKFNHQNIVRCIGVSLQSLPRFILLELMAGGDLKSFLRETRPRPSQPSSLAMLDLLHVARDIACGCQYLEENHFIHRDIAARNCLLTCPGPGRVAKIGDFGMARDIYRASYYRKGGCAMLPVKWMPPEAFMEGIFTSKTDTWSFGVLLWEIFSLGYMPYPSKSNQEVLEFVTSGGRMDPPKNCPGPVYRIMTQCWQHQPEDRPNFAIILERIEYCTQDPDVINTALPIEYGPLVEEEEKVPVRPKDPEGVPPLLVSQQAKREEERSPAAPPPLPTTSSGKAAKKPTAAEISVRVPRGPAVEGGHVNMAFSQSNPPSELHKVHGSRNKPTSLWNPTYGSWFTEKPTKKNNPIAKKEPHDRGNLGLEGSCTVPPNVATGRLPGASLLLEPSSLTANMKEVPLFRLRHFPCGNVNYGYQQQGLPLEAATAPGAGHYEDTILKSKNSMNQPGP
Platelet-derived growth factor receptor alpha (Homo sapiens), sequence (P16234 whole entry): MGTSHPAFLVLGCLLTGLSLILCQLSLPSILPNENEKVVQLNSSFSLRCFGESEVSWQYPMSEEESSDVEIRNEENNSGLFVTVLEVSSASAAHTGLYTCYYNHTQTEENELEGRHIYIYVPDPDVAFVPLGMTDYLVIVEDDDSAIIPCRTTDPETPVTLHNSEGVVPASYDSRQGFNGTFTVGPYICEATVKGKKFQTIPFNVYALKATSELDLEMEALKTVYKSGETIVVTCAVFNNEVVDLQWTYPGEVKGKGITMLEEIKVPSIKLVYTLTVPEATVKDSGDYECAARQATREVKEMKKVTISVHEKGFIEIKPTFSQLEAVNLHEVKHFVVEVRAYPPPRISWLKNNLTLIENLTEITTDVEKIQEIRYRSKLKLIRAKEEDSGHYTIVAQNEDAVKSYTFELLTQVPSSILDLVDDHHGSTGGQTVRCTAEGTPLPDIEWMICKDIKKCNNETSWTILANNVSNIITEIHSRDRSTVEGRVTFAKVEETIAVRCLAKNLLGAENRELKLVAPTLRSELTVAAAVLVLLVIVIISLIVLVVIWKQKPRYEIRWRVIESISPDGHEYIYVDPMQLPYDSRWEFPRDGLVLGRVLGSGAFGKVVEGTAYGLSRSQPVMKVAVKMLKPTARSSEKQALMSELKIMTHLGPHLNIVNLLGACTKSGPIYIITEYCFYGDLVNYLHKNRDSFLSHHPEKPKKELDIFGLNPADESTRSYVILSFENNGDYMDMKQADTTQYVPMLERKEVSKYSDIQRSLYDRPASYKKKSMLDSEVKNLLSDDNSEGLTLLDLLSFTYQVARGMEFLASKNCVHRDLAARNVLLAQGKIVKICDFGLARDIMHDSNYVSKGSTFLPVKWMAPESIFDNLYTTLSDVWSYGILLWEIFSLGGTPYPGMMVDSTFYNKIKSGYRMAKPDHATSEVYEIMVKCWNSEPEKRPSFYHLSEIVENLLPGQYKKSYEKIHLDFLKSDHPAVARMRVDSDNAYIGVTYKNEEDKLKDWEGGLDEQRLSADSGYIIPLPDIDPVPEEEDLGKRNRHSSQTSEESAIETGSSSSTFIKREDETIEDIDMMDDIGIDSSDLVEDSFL

For `Fc1ccc(-c2nc3n(c2-c2ccncc2)CCS3)cc1`, the residual activity in assay [1] was determined as 94%; in assay [2], 100%; in assay [3], 29%; in assay [4], 90%; in assay [5], 96%; in assay [6], 123%. Also, the residual activity in assay [7] came to 128%; in assay [8] it was 94%; in assay [9], 84%.

`Cn1c2ccccc2c2c3c(c4c5ccccc5n(CCC#N)c4c21)CNC3=O`: the residual activity in assay [1] was 4%; in [2], 108%; in assay [3] it was 64%; in assay [10], 22%; in assay [11], 22%; in [12], 19%. Moreover, the residual activity in [13] came out at 16%; in assay [14], 10%; in [4], 6%; in [5], 17%; in assay [15] it was 98%; in assay [16] it was 76%. Besides, the residual activity in assay [17] and in assay [18] was 6% each time.

Consider `O=c1cc(N2CCOCC2)oc2c(-c3ccccc3)cccc12`, for which the residual activity in assay [1] amounted to 53%.

Turning to `CCN(CC)CCNC(=O)c1c(C)[nH]c(/C=C2\C(=O)Nc3ccc(Cl)cc32)c1C`, the residual activity in assay [1] is 2%; in assay [2], 126%; in assay [3], 99%; in [10], 7%; in assay [11], 3%; in [12] it was 4%. Also, the residual activity in [13] was determined as 4%; in [14], 6%; in [4], 6%; in assay [5], 60%; in [15] it was 2%; in assay [16] it was 1%. The residual activity in [6] came to 1%; in assay [7] it was 1%; in [17] it was 78%; in assay [18], 39%; in [8] it was 81%; in assay [19], 79%. Further, the residual activity in assay [20] amounted to 33%.

For the compound `CN([C@@H](Cc1ccc(OS(=O)(=O)c2cccc3cnccc23)cc1)C(=O)N1CCN(c2ccccc2)CC1)S(=O)(=O)c1cccc2cnccc12`, the residual activity in assay [1] was 57%; in [3], 86%; in [13] it was 86%; in assay [5], 115%; in assay [7], 98%; in assay [20], 60%.

Turning to `O=C(c1cc2cc(O)ccc2[nH]1)c1cc2cc(O)ccc2[nH]1`, the residual activity in assay [1] stood at 58%; in [2], 111%; in assay [10], 16%; in assay [11] it was 1%; in assay [12] it was 13%; in [13], 3%. Moreover, the residual activity in assay [14] came out at 65%; in assay [4], 20%; in [15], 46%; in [16], 6%; in assay [6], 35%; in [7], 6%. Further, the residual activity in assay [17] is 79%; in assay [18] it was 23%; in [8], 74%.

Turning to `O=C1NC(=O)C(c2cn(CCCn3ccnc3)c3ccccc23)=C1Nc1ccccc1`, the residual activity in assay [1] turned out to be 65%; in assay [2], 107%; in [3], 103%; in [10], 74%; in [11] it was 32%; in [12] it was 73%. The residual activity in [13] was 25%; in [4], 38%; in assay [5] it was 82%; in assay [17], 39%; in assay [18], 8%; in assay [8], 69%. In addition, the figures for the residual activity in assay [9], in assay [19] and in assay [20] were 43%, 50% and 15%, respectively.

For `CCOC(=O)c1c(C)[nH]c(/C=C2\C(=O)Nc3ccccc32)c1C`, the residual activity in assay [1] is 118%; in assay [2] it was 120%; in assay [3] it was 83%; in assay [10] it was 80%; in assay [11], 65%; in assay [12], 85%. The residual activity in assay [13] was 74%; in assay [14], 88%; in assay [4], 85%; in assay [15], 43%; in [16], 45%; in assay [6], 90%. For the same compound, the residual activity in assay [7] was 92%.

The values are drawn from ChEMBL document CHEMBL2218924, “A broad activity screen in support of a chemogenomic map for kinase signalling research and drug discovery” (Biochem J, 2013).
